Measured values published in PubChem BioAssay (NCI).
This is part of a sample that, as a whole, favours compounds with a hit. Of some 79,000 tested, about 15% had one in any assay. Rule as the data show it: active = growth inhibition above about 70%; inactive = the rest.

What was measured:
[1] = NCI Yeast Anticancer Drug Screen. Data for the rad50 strain (AID 155);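 also: 0% = growth of vehicle-only cultures of the same strain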; conditions: S. cerevisiae rad50 strain growth inhibition; at 50.0 µM; hits give high values
Summary of the method: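 Inhibition values express reduced yeast growth in compound-treated cultures relative to vehicle-treated controls.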

[2] = NCI Yeast Anticancer Drug Screen. Data for the mec2-1 strain (AID 157); conditions: S. cerevisiae mec2-1 strain, at 50.0 µM, hits give high values
Summary of the method: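 Readout is yeast growth inhibition, normalised to vehicle-treated controls, in the mec2-1 strain exposed to compound.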

[3] = NCI Yeast Anticancer Drug Screen. Data for the sgs1 mgt1 strain (AID 161);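 also: 0% = growth of cultures given vehicle only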; conditions: S. cerevisiae sgs1 mgt1 strain, at 50.0 µM, hits give high values
Summary of the method: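 Compounds are added to genetically altered yeast, and growth is compared with cultures given vehicle alone to give percent inhibition.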

[4] = NCI Yeast Anticancer Drug Screen. Data for the cln2 rad14 strain (AID 165);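 also: 0% = growth equal to vehicle treated cultures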; conditions: S. cerevisiae cln2 rad14 strain, at 50.0 µM, hits give high values
Summary of the method: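 Relative to vehicle controls, growth inhibition of compound-treated cln2 rad14 yeast was recorded.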

[5] = NCI Yeast Anticancer Drug Screen. Data for the bub3 strain (AID 167); conditions: S. cerevisiae bub3 mutant strain, at 50.0 µM, hits give high values
Summary of the method: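 Steps: expose the mutant yeast strain to compound; grow alongside vehicle-treated cultures; measure growth; express inhibition against the vehicle cultures.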

[6] = NCI Yeast Anticancer Drug Screen. Data for the mlh1 rad18 strain (AID 175); conditions: S. cerevisiae mlh1 rad18 strain growth inhibition; at 50.0 µM; hits give high values
Summary of the method: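 Test agents were incubated with a yeast strain of defined genotype (DNA damage repair defect). Inhibition of growth was derived by comparison with vehicle-exposed cultures.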

Measured: growth inhibition

NNC(=O)COc1ccc(Br)cc1Br
inactive: [1] 33.2% | [2] 4.25% | [3] -5.15% | [4] 26.4% | [5] 3.8% | [6] -1.25%

Nc1nc(C(=O)O)c([N+](=O)[O-])c(=O)[nH]1
inactive: [1] -31.6% | [2] -13.7% | [3] -14.4% | [4] -20.5% | [5] -6.9% | [6] -11.8%

CC(O)C(NC(=O)c1cnc(OCc2ccccc2)nc1N)C(=O)O (centres undefined)
inactive: [1] 3.65% | [2] -15.7% | [3] -11% | [4] 0.85% | [5] -9.8% | [6] -3.35%

Nc1ccc(CC(=O)O)cc1S(=O)(=O)O
inactive: [1] 25.8% | [2] -18.4% | [3] 4% | [4] 9.1% | [5] 4.25% | [6] 26.6%

CC(C)(C)C1=CC(=O)OC1(Cl)C(C)(C)C (centres undefined)
inactive: [1] -0.65% | [2] 6.8% | [3] -1.05% | [4] 8.8% | [5] 13.8% | [6] -9.05%

CCC(CC)C(=O)OCCCCC1CCCO1 (centres undefined)
inactive: [1] 6.25% | [2] 11.2% | [3] 4.75% | [4] -16.6% | [5] 12.2% | [6] -2.65%

COC(=O)CCC1CCCC(CCC(=O)OC)C1=O (centres undefined)
inactive: [1] -4.9% | [2] 4.55% | [3] -17.6% | [4] -6.1% | [5] -1.1% | [6] -3.3%

O=C(O)c1cc(N=Nc2ccc([N+](=O)[O-])cc2S(=O)(=O)O)ccc1O
inactive: [1] -6% | [2] -2.35% | [3] 24.3% | [4] 16.1% | [5] -19.8% | [6] -9.75%

CC(C)=C=CC(C)(C)NS(=O)(=O)NC(C)(C)C=C=C(C)C
inactive: [1] 12.5% | [2] -9.85% | [3] 2.4% | [4] 3.35% | [5] -16.6% | [6] 8.35%

CC1OC(C)(Cc2ccccc2)OC1C (centres undefined)
inactive: [1] 3.95% | [2] -13.9% | [3] -9.2% | [4] -59% | [5] -7.1% | [6] -8.95%

Cc1cc([N+](C)(C)C)c(C(C)C)cc1O
inactive: [1] -0.45% | [2] 5.7% | [3] 6.25% | [4] 9.55% | [5] 11% | [6] 0.25%

O=C(NC(=O)c1ccccc1F)Nc1ccc(Cl)cc1
inactive: [1] 27.1% | [2] 37.3% | [3] 24.6% | [4] 56.8% | [5] 49.8% | [6] 43.1%

Fc1ccccc1C(Nc1nc2ccccc2s1)Nc1nc2ccccc2s1
inactive: [1] 13.4% | [2] 6.05% | [3] -7.3% | [4] -0.3% | [5] -3.15% | [6] 1.35%

O=C(Nc1ccccc1)NC1CCCC1
inactive: [1] 4.65% | [2] 7.85% | [3] -1.8% | [4] -5.5% | [5] -12.2% | [6] -1.2%

C#C[C@@H](CCCC)OC(=O)N[C@H](C)c1ccccc1
inactive: [1] 58.9% | [2] 49.6% | [3] 64.5% | [4] -11.6% | [5] 22.5% | [6] 16.1%

CN1CC(O)C(C(=O)NC23CC4CC(CC(C4)C2)C3)C1 (centres undefined)
inactive: [1] 30.8% | [2] 4.15% | [3] 11.8% | [4] 14.1% | [5] 10.4% | [6] 30.2%

COc1cc(C(=O)Nc2cccc(Cl)c2Cl)cc(OC)c1OC
inactive: [1] -7.45% | [2] -13.6% | [3] 12% | [4] 21.2% | [5] 18% | [6] 10.9%

CC(=O)NNC(=S)N/C=C(\C#N)C(=O)c1ccc2ccccc2c1
inactive: [1] -59.4% | [2] -22.2% | [3] -12.7% | [4] -1.1% | [5] -25.5% | [6] -53%

Cc1cc(C)c(S(=O)(=O)Nc2ccccc2F)c(C)c1
inactive: [1] 40.1% | [2] 30.7% | [3] 62.9% | [4] 7.3% | [5] 29.4% | [6] 56.9%

COC(=O)Cc1nc2ccccc2o1
inactive: [1] 36.1% | [2] 9% | [3] 20.9% | [4] 37.9% | [5] 59.2% | [6] 31.5%

Cc1ccc(I)c(C)c1
inactive: [1] -40% | [2] -10% | [3] -39.4% | [4] -3.6% | [5] -1.15% | [6] -7.3%

Cc1cc(C)n(-c2nnc(-n3nc(C)cc3C)c3ccccc23)n1
inactive: [1] -12.4% | [2] -1.75% | [3] -21.6% | [4] -5.45% | [5] -5.5% | [6] -3.9%

O=S1(=O)C=C(c2ccccc2)C1
inactive: [1] -8.25% | [2] -2.4% | [3] -19.8% | [4] -33.4% | [5] 4.25% | [6] 8.6%

COc1ccc(CCn2nccc2C)cc1
inactive: [1] -60.9% | [2] -4% | [3] -4.3% | [4] -17.9% | [5] -9.4% | [6] -18.4%

CC(=O)NC1c2ccccc2Oc2c(C)cccc21 (centres undefined)
inactive: [1] -8.8% | [2] 0.85% | [3] 1.7% | [4] -15.9% | [5] 2.75% | [6] 2.6%

COc1ccc(/C=c2\sc3n(c2=O)C(N)=C(C#N)C(c2ccc(OC)cc2)C=3c2nc3ccccc3[nH]2)cc1 (centres undefined)
inactive: [1] 18.1% | [2] -13.2% | [3] 9.95% | [4] -16.1% | [5] 8.95% | [6] 11.3%

COC(=O)C(Cc1nc2ccccc2[nH]c1=O)C(=O)C(=O)Nc1ccc([N+](=O)[O-])cc1[N+](=O)[O-] (centres undefined)
inactive: [1] 7.25% | [2] 22.7% | [3] 4.45% | [4] 0.2% | [5] 18.1% | [6] 13.1%

S=C=NC12CC3CC(CC(C3)C1)C2
inactive: [1] -2% | [2] 0.6% | [3] 0.65% | [4] 15.1% | [5] -4.05% | [6] -15.5%

CN1COc2c3c(c4ccccc4c2C1)CN(C)CO3
inactive: [1] 7.1% | [2] 2.35% | [3] 1.2% | [4] -16.9% | [5] 6.35% | [6] -0.3%

CCOC(=O)C1CC(CCl)OC1=O (centres undefined)
inactive: [1] -3.65% | [2] 7.1% | [3] 2.1% | [4] -22.9% | [5] 0.6% | [6] 3.95%

O=[N+]([O-])c1cccc(SNSc2cccc([N+](=O)[O-])c2)c1
inactive: [1] 29% | [2] 12.8% | [3] 8.4% | [4] -35.5% | [5] 9.8% | [6] 23.8%

COc1cc2c(cc1OC)C(Cl)C(c1ccc(Cl)c(Cl)c1)=C2Cl (centres undefined)
inactive: [1] -0.65% | [2] 14.2% | [3] -4.6% | [4] -0.25% | [5] -4.15% | [6] -5.05%

NC(=O)/C(=C\c1ccc(OCc2ccccc2)c(OCc2ccccc2)c1)NC(=O)c1ccccc1
inactive: [1] 41.2% | [2] 22.4% | [3] 44% | [4] 32.6% | [5] -3.65% | [6] 17.7%

N#CC(Cc1ccccc1)C(=O)O (centres undefined)
inactive: [1] 2.05% | [2] 0.5% | [3] -5.35% | [4] 2% | [5] 1.4% | [6] 0.8%

O=C(NC1CCCCC1)c1cccnc1
inactive: [1] -11.4% | [2] -2.2% | [3] -17.1% | [4] -10.9% | [5] -14.5% | [6] -13.5%

CCCC1SCC(C)(C)NC1=O (centres undefined)
inactive: [1] 4.85% | [2] 3.25% | [3] -1.9% | [4] -18.4% | [5] 7.05% | [6] -2.4%

CC(C)=C1CCC(CN(C)C)C1=O (centres undefined)
inactive: [1] 30.4% | [2] 4.7% | [3] 35% | [4] 5.35% | [5] -18.9% | [6] 7.55%

C=CCc1ccc(OC(=O)Nc2ccc(S(=O)(=O)NC3CCCCC3)cc2)c(OC)c1
inactive: [1] 33.7% | [2] 8.85% | [3] 44.7% | [4] 33.1% | [5] 11.8% | [6] 44.4%

Cc1nc2ccccc2nc1CC(O)(c1ccccc1)c1cccc2ccccc12 (centres undefined)
inactive: [1] 55.8% | [2] 18.9% | [3] 37.4% | [4] 26.9% | [5] 13.2% | [6] 38.4%
